PubChem BioAssay AID1159580 (chemical genetic matrix, 2015)
The campaign covered roughly 5,500 compounds. About 2,000 (36%) were called active. About 18% were inconclusive and are not listed. Cut-off read from the data, not from the text of the source: active = normalized growth mostly below about 0.91 (no sharp cut-off); inconclusive = no clear call, values can overlap the other calls; inactive = mostly above about 0.92. The list shows a part of the results.

Test: chemical genetic growth profiling, strain panel (AID 1159580);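 note: tested at 20 µM; growth read once vehicle control cultures reached saturation at 30 °C; 1 = growth at the plate median or of vehicle wells; lower values mean less growth of the strain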
Details: growth OD

Measured: normalized growth

CC(C)NCC(O)c1ccc2ccccc2c1 (stereo not drawn)
inactive: S. cerevisiae deletion strains, locus YJR066W, strain TOR1, active compounds read low 0.936 | S. cerevisiae deletion strains, locus YJR075W, strain HOC1, active compounds read low 1.02 | S. cerevisiae deletion strains, locus YKL009W, strain mrt4, active compounds read low 0.998 | S. cerevisiae deletion strains, locus YKL068W, active compounds read low 0.997 | S. cerevisiae deletion strains, locus YKL085W, strain MDH1 (second series), active compounds read low 0.996 | S. cerevisiae deletion strains, locus YKL085W, strain MDH1, active compounds read low 0.996 | S. cerevisiae deletion strains, locus YKL160W, strain elf1, active compounds read low 0.994 | S. cerevisiae deletion strains, locus YKR001C, strain vps1, active compounds read low 1.03 | S. cerevisiae deletion strains, locus YKR026C, strain gcn3, active compounds read low 1 | S. cerevisiae deletion strains, locus YKR091W, strain srl3, active compounds read low 1 | S. cerevisiae deletion strains, locus YLL001W, strain dnm1, active compounds read low 1 | S. cerevisiae deletion strains, locus YLL026W, active compounds read low 0.998 | S. cerevisiae deletion strains, locus YLL041C, strain sdh2, active compounds read low 0.998 | S. cerevisiae deletion strains, locus YLR027C, strain aat2, active compounds read low 1 | S. cerevisiae deletion strains, locus YLR039C, strain RIC1, active compounds read low 1.04 | S. cerevisiae deletion strains, locus YLR058C, strain SHM2, active compounds read low 1.01 | S. cerevisiae deletion strains, locus YLR102C, strain apc9, active compounds read low 0.988 | S. cerevisiae deletion strains, locus YLR113W, strain HOG1, active compounds read low 1.05 | S. cerevisiae deletion strains, locus YLR221C, strain rsa3, active compounds read low 1.02 | S. cerevisiae deletion strains, locus YLR258W, strain gsy2, active compounds read low 0.996 | S. cerevisiae deletion strains, locus YLR262C, strain YPT6 (second series), active compounds read low 0.984 | S. cerevisiae deletion strains, locus YLR262C, strain YPT6, active compounds read low 1.07 | S. cerevisiae deletion strains, locus YLR268W, strain sec22, active compounds read low 0.989 | S. cerevisiae deletion strains, locus YLR320W, strain mms22, active compounds read low 1.01 | S. cerevisiae deletion strains, locus YLR330W, strain CHS5, active compounds read low 1.01 | S. cerevisiae deletion strains, locus YLR342W, strain FKS1 (second series), active compounds read low 1.03 | S. cerevisiae deletion strains, locus YLR342W, strain FKS1, active compounds read low 0.999 | S. cerevisiae deletion strains, locus YLR357W, strain rsc2, active compounds read low 0.984 | S. cerevisiae deletion strains, locus YLR370C, strain arc18, active compounds read low 1.02 | S. cerevisiae deletion strains, locus YLR371W, strain rom2, active compounds read low 0.989 | S. cerevisiae deletion strains, locus YLR384C, strain iki3, active compounds read low 1 | S. cerevisiae deletion strains, locus YLR418C, strain cdc73, active compounds read low 0.997 | S. cerevisiae deletion strains, locus YML016C, strain PPZ1, active compounds read low 1 | S. cerevisiae deletion strains, locus YML032C, strain rad52, active compounds read low 1.01 | S. cerevisiae deletion strains, locus YML120C, strain ndi1, active compounds read low 0.991 | S. cerevisiae deletion strains, locus YML124C, strain tub3, active compounds read low 0.991 | S. cerevisiae deletion strains, locus YMR058W, strain fet3, active compounds read low 1 | S. cerevisiae deletion strains, locus YMR078C, strain ctf18, active compounds read low 0.998 | S. cerevisiae deletion strains, locus YMR125W, strain sto1, active compounds read low 0.982 | S. cerevisiae deletion strains, locus YMR129W, active compounds read low 0.98 | S. cerevisiae deletion strains, locus YMR205C, strain PFK2, active compounds read low 0.981 | S. cerevisiae deletion strains, locus YMR223W, strain ubp8, active compounds read low 0.997 | S. cerevisiae deletion strains, locus YMR231W, strain pep5, active compounds read low 1 | S. cerevisiae deletion strains, locus YMR307W, strain GAS1, active compounds read low 1.06 | S. cerevisiae deletion strains, locus YNL067W, strain RPL9B, active compounds read low 1.04 | S. cerevisiae deletion strains, locus YNL071W, strain lat1, active compounds read low 1 | S. cerevisiae deletion strains, locus YNL153C, strain GIM3, active compounds read low 1.05 | S. cerevisiae deletion strains, locus YNL183C, strain NPR1, active compounds read low 0.968 | S. cerevisiae deletion strains, locus YNL209W, strain ssb2, active compounds read low 1 | S. cerevisiae deletion strains, locus YNL233W, strain BNI4, active compounds read low 1.04 | S. cerevisiae deletion strains, locus YNL248C, strain rpa49, active compounds read low 0.998 | S. cerevisiae deletion strains, locus YNL250W, strain rad50, active compounds read low 0.992 | S. cerevisiae deletion strains, locus YNL271C, strain bni1, active compounds read low 1.01 | S. cerevisiae deletion strains, locus YNL298W, strain CLA4, active compounds read low 1 | S. cerevisiae deletion strains, locus YNL307C, strain MCK1, active compounds read low 0.994 | S. cerevisiae deletion strains, locus YNL322C, strain KRE1 (second series), active compounds read low 1 | S. cerevisiae deletion strains, locus YNL322C, strain KRE1, active compounds read low 1.01 | S. cerevisiae deletion strains, locus YNR049C, strain mso1, active compounds read low 0.999 | S. cerevisiae deletion strains, locus YNR052C, strain pop2, active compounds read low 0.997 | S. cerevisiae deletion strains, locus YOL012C, strain htz1 1.41 | S. cerevisiae deletion strains, locus YOL147C, strain pex11, active compounds read low 1 | S. cerevisiae deletion strains, locus YOR001W, strain rrp6, active compounds read low 1 | S. cerevisiae deletion strains, locus YOR061W, strain CKA2, active compounds read low 1.01 | S. cerevisiae deletion strains, locus YOR069W, strain VPS5, active compounds read low 1.01 | S. cerevisiae deletion strains, locus YOR070C, strain gyp1, active compounds read low 1 | S. cerevisiae deletion strains, locus YOR080W, strain dia2, active compounds read low 0.998 | S. cerevisiae deletion strains, locus YOR083W, strain WHI5, active compounds read low 0.991 | S. cerevisiae deletion strains, locus YOR106W, strain vam3, active compounds read low 1.04 | S. cerevisiae deletion strains, locus YOR136W, strain idh2, active compounds read low 0.997 | S. cerevisiae deletion strains, locus YOR144C, strain elg1, active compounds read low 0.99 | S. cerevisiae deletion strains, locus YOR184W, strain ser1, active compounds read low 0.978 | S. cerevisiae deletion strains, locus YOR231W, strain MKK1, active compounds read low 1.06 | S. cerevisiae deletion strains, locus YOR265W, strain rbl2, active compounds read low 0.99 | S. cerevisiae deletion strains, locus YOR270C, strain vph1, active compounds read low 1.02 | S. cerevisiae deletion strains, locus YOR290C, strain snf2, active compounds read low 0.993 | S. cerevisiae deletion strains, locus YOR316C, strain cot1, active compounds read low 0.992 | S. cerevisiae deletion strains, locus YPL051W, strain arl3, active compounds read low 1.01 | S. cerevisiae deletion strains, locus YPL055C, strain LGE1, active compounds read low 1.06 | S. cerevisiae deletion strains, locus YPL078C, strain atp4, active compounds read low 1.01 | S. cerevisiae deletion strains, locus YPL106C, strain sse1, active compounds read low 0.983 | S. cerevisiae deletion strains, locus YPL240C, strain hsp82, active compounds read low 0.997 | S. cerevisiae deletion strains, locus YPL256C, strain CLN2, active compounds read low 1.02 | S. cerevisiae deletion strains, locus YPR119W, strain clb2, active compounds read low 0.99 | S. cerevisiae deletion strains, locus YPR141C, strain kar3, active compounds read low 0.994 | S. cerevisiae deletion strains, locus YPR163C, strain tif3, active compounds read low 0.99 | S. cerevisiae deletion strains, locus YPR167C, strain met16, active compounds read low 0.989 | S. cerevisiae deletion strains, strain wtn01, active compounds read low 1.03 | S. cerevisiae strains, strain wild type, active compounds read low 1.01
